Records with an inconclusive call do not appear. Values without a mark were called inactive. The source made the active and inactive calls. The call rests on the fitted dose curve.
Assay: qHTS assay for small molecules that induce genotoxicity in human embryonic kidney cells expressing luciferase-tagged ATAD5 - cell viability (AID 651634); further: nearly all actives have a fitted effect of over 25% in size
Conditions: HEK293T ATAD5-luc cells viability, CellTiter-Fluor, 15.5 h; series mostly up to 83.3 µM; activity, negative = cytotoxicity: at the top concentration
Source text: National Center for Advancing Translational Sciences [NCATS]
NIH Chemical Genomics Center [NCGC]
U.S. Environmental Protection Agency [EPA]
National Institutes of Environmental Health Sciences [NIEHS]
National Toxicology Program [NTP]
U.S. Food and Drug Administration [FDA]
Enhanced Level of Genome Instability Gene 1 (ELG1; human ATAD5) protein levels increase in response to various types of DNA damage. Using a luciferase reporter-gene tagged with ElG1, a cell-based assay [developed by Kyungjae Myung, NHGRI, NIH] was used to measure the induction of ATAD5 in human embryonic kidney cells (HEK293T). So, increase in luciferase activity can be used to identify the compounds that cause genetic stress. In addition to genotoxicity, these cells were also used to test for cytotoxicity by measuring the protease activity within live cells.
Tox21 Assay Protocol Summary:
For cytotoxicity screening, 2,000 cells in 5 uL/well were dispensed into white, solid-bottom 1536-well plates using a Multidrop Combi (Thermo Scientific) dispenser. Following transfer of 23 nL compound or DMSO vehicle by a pin tool, the plates were incubated 15.5 hr at 37C and 5% CO2. 1 ul CellTiter-Fluor reagent (Promega, Madison, WI) was then added to each plate and following 30 min incubation at 37C, fluorescence intensity was quantified on a ViewLux CCD-based plate reader.
On the % scale 0 is the no-effect control and ±100 the full control effect; potency means the concentration at half of the fitted maximal effect.

SMILES	activity, negative = cytotoxicity	Potency
Cc1cscn1	-9.07%	
COC(=O)CCS	23.4%	
CC(=O)OCCN(CCOC(C)=O)c1ccc(N=Nc2ccc([N+](=O)[O-])cc2C#N)cc1		61.1 µM (active)
CN1CCCC(n2nc(Cc3ccc(Cl)cc3)c3ccccc3c2=O)CC1 (stereo not given)	-17.6%	
CC=C(Cl)Cl	11%	
CN1CCCN=C1COC(=O)C(O)(c1ccccc1)C1CCCCC1 (stereo not given)	13.8%	
CCc1ccccc1	1.35% [at 95.3 µM]	
C=C(C)C(=O)OCCOCCOC(=O)C(=C)C	-6.41%	
CCCCCC#CC(=O)OC	12.9%	
CCN(CC)CCNC(=O)COc1ccc(OC)cc1	14.8%	
NNC(=O)CP(=O)(c1ccccc1)c1ccccc1	19.2%	
CN1C(=O)c2ccccc2C1=O	23.1%	
CCOC(=O)OC(C)OC(=O)[C@@H]1N2C(=O)[C@@H](NC(=O)[C@H](N)c3ccccc3)[C@H]2SC1(C)C (stereo not given in full)	11.6% [at 39.1 µM]	
CCOC(=O)c1ccc(OCCN2C[C@H](O)[C@@H](O)[C@H](O)[C@H]2CO)cc1	8.55%	
O=C1NCCN1CCO	8.58% [at 95.3 µM]	
CC1(C)[C@@H](OC(=O)CCC(=O)O)CC[C@]2(C)[C@H]3C(=O)C=C4[C@@H]5C[C@@](C)(C(=O)O)CC[C@]5(C)CC[C@@]4(C)[C@]3(C)CC[C@@H]12	21.2% [at 39.1 µM]	
C[C@H]1c2cccc(O)c2C(O)=C2C(=O)[C@]3(O)C(O)=C(C(N)=O)C(=O)[C@@H](N(C)C)[C@@H]3[C@@H](O)[C@@H]21	35.8%	
CCC(C)COC(=O)CC(C)C (stereo not given)	16.6%	
CCC(=O)OC	8.18% [at 95.3 µM]	
CC(C)(C)C(=O)C(=O)O	4.66%	

SMILES	activity, negative = cytotoxicity	Potency
C=C1c2cccc(O)c2C(O)=C2C(=O)[C@]3(O)C(O)=C(C(N)=O)C(=O)[C@@H](N(C)C)[C@@H]3[C@@H](O)[C@H]12	18% [at 39.1 µM]	
C=C(C)C(=O)OCCCCCCCCCCCCC	17.2%	
Cc1cc(C)cc(N)c1	15.2% [at 95.3 µM]	
N#[N+]c1ccc2c(S(=O)(=O)[O-])cccc2c1O	-18.3%	
CC(O)c1ccccc1 (stereo not given)	13% [at 95.3 µM]	
C/C=C/C=C/C=O	12.9%	
COc1ccccc1NC(=O)c1cc2ccccc2cc1O	154%	
CN1C(=O)N(c2ccccc2Br)Cc2cnc(Nc3ccc4c(c3)OCC(CO)O4)nc21 (stereo not given)		54.5 µM (active)
Nc1ccc(N=Nc2ccccc2)c(N)c1		67.1 µM (active)
Cc1ccc(OC(=O)c2ccccc2O)cc1	8.52%	
Oc1ccc(Cl)c2cccnc12	10.6%	
Oc1cccc(O)c1O		inactive
O=C1c2ccccc2C(=O)N1CCc1noc(-c2ccc(CN3CCCCCC3)s2)n1	-12.8%	
O=C(OC(=O)c1ccccc1)c1ccccc1	11% [at 95.3 µM]	
Cc1cc(=O)c2c(O)c3c(O)cc(=O)c4c3c3c(cc(O)c1c23)C(C)(C)C=4O		2.66 µM (active)
O=c1c(O)c(-c2ccc(O)cc2)oc2cc(O)cc(O)c12		inactive
C=CC(=O)[O-].C=CC(=O)[O-].[Zn+2]	-4.97%	
O=c1cc(-c2ccccc2)oc2ccc3ccccc3c12	11%	
CC1=C(Br)C(=O)C(Br)=C/C1=C(/c1ccccc1S(=O)(=O)O)c1cc(Br)c(O)c(Br)c1C		37 µM (active)
CCCCCCCCCCC(=O)O	-5.39% [at 95.3 µM]	

Source: PubChem BioAssay (Tox21)
